# Experimental data taken from PubChem BioAssay AID652175 (National Center for Advancing Translational Sciences (NCATS), 2013).
# Records with an inconclusive call do not appear. Unmarked numbers belong to inactive results. Calls of active or inactive are those of the source. Calls follow the shape of the dose curve; as a rule, active = well fitted inhibition curve with a large enough effect; inconclusive = small, poorly fitted or top-dose-only effect; inactive = no such curve, though single readings can be large or run the other way.
# Experiment: qHTS Assay for Lipid Storage Modulators: S3 Assay against Probe and Analogs
# Conditions: Drosophila S3 cells, BODIPY lipid droplet fluorescence, 18-24 h, oleic acid added to induce droplets; series mostly up to 46.1 µM; activity, negative = lipid storage inhibition: at the top concentration
# Text: Storing lipids as a reservoir for energy or the anabolism of elementary metabolites is a common feature of probably all cells and is conserved from bacteria to humans. The universal cellular lipid storage organelle is the so-called lipid storage droplet (LD). Although ubiquitous, LDs share a simple structure composed of a hydrophobic core that harbors the storage lipids, which is shielded by a droplet-specific phospholipid monolayer to which proteins are attached. The current model of LD biogenesis involves an incorporation of the lipid core into the membrane leaflets of the endoplasmic reticulum (ER) followed by a subsequent budding-like maturation of a LD, which ultimately pinches off. Once released, LD volume can increase by localized lipogenesis or fusion of existing droplets. Storage lipids are re-mobilized enzymatically by lipase activity. Lipase regulation in the adipocyte is heavily studied and involves multiple components including catecholamine signaling, the LD-associated proteins Perilipin and comparative gene identification-58 (CGI-58) and at least two lipases named hormone sensitive lipase (HSL) and adipocyte triglyceride lipase (ATGL). LD regulation outside of the adipocyte is poorly understood and only few components are known. However, there is an urgent need to learn more about ectopic fat depots as mislocalized storage of lipids, for example in the liver or muscle, is an eminent health problem associated with insulin resistance or the metabolic syndrome. We developed a laser-scanning cytometer assay to enable 1,536-well screening and combined the results of the small molecules screen with an RNAi database based on lipid storage. In this assay we tested analogs of the probe against the original qHTS assay, which involved drosophila melanogaster cells (S3), to see if these small molecules could disrupt lipid storage. NIH Molecular Libraries Probe Production Centers Network [MLPCN] NIH Chemical Genomics Center [NCGC] MLPCN Grant: MH085686 Assay Submitter (PI): Mathias Beller, Max-Planck-Institut fur Biophysikalische Chemie
# qHTS was performed with embryonic Drosophila S3 cells (Bloomington Drosophila Genomics Resource Center [DGRC]). We dispensed 4 uL of cells at 1.25 x 10^6 cells/mL into LoBase Aurora COC 1,536-well plates (black walled, clear bottom) with a bottle-valve solenoid-based dispenser (Aurora) to obtain 5,000 cells/well. Triacsin C (Sigma-Aldrich T-4540), an inhibitor of long-chain fatty acyl CoA synthetase that blocks synthesis of triglycerides, was used as a positive control for lipid under-storage. A total of 23 nL of compounds dissolved in DMSO at different concentrations were transferred to the assay plates using a Kalypsys pin tool equipped with a 1,536-pin array containing 10-nL slotted pins (FP1S10, 0.457-mm diameter, 50.8 mm long; V&P Scientific). The final DMSO concentration was 0.46%. One microliter of oleic acid at 400 uM (Calbiochem, #4954) was added to induce lipid droplet formation in the cells, and the plates were lidded with stainless steel rubber gasket lined lids containing pinholes. After 18-24 h incubation at 25 0C and 95% humidity, 4 uL of the BODIPY lipid dye 493/503 (1:2000, Molecular Probes) and the Cell Tracker Red CMTPX dye (Life Technologies, # 34552) were added to the wells to stain lipid droplets and enumerate cell number, respectively. Fluorescence was detected by excitation of the fluorophores with a 488-nm laser on an Acumen Explorer (TTP Lab Tech). The total intensity in channel 1 (500-530 nm) reflected lipid droplet accumulation. Cells were detected using channel 3 (575-640 nm) with 5-um width and 100-um depth filters. The ratio of the total intensity in PMT channel 1 over total intensity of channel 3 was also calculated. Percent activity was computed relative to an internal control (100% inhibited lipid droplet deposition due to the presence of 20 uM Triacsin C), which was added to 32 wells/plate.
Compound,Potency,"activity, negative = lipid storage inhibition"
CCOc1ccc(CCNC(=O)c2cc3ccccc3n2Cc2cccc(C)c2)cc1OCC,3.3 nM (active),
CCOc1ccc(CCNC(=O)c2ccc(Oc3ccccc3)cc2)cc1OCC,,43.3% [at 38.8 µM]
CCOc1ccc(CCNC(=O)c2ccc(C(=O)c3ccccc3)cc2)cc1OCC,,46.7%
CCOc1ccc(CCNC(=O)c2cc3ccccc3n2CCN2CCOCC2)cc1OCC,,-100%
CCOc1ccc(CCNC(=O)c2ccccc2)cc1OCC,,33.3%
CCOc1ccc(CCNC(=O)c2cc3sccc3n2Cc2ccc(F)cc2F)cc1OCC,16.6 nM (active),
CCOc1ccc(CCNC(=O)c2cc3sccc3n2CCN(C)C)cc1OCC,2350 nM (active),
CCOc1ccc(CCNC(=O)c2cc3cnccc3n2Cc2cccc(C)n2)cc1OCC,,-27.6%
CCOc1ccc(CCNC(=O)c2cc3ccccc3n2Cc2ccccn2)cc1OCC,118 nM (active),
CCOc1ccc(CCNC(=O)c2cc3ccccc3n2Cc2cccc(C)n2)cc1OCC,13.2 nM (active),
CCOc1ccc(CCNC(=O)c2cc3ccncc3n2Cc2cccc(C)n2)cc1OCC,,-100%
